In the library only some 19% were active in any assay of this set; here they are far more common.
Giardia killer = Small Molecules that selectively kill Giardia lamblia: qHTS; Giardia lamblia trophozoite viability; AID 540267, 2011; 340,000 tested, 0.15% active; activity change, % at 7.66 µM, hits read low; in the data active = activity change below about -80%; inconclusive = between about -30% and that limit;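 also: parasites exposed to compound for two days anaerobically before the ATP read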
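Luminescence from cellular ATP indicates surviving trophozoites (100 cells/well) following 48 hrs anaerobic compound treatment at 37 deg C; signal develops 15-30 min at room temperature.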
IL-1B inflam inh = qHTS for Inhibitors of Inflammasome Signaling: IL-1-beta AlphaLISA Primary Screen; activity change, % at 57.5 µM; THP-1 LPS/ATP IL-1B secretion, AlphaLISA, 16 h; stronger effect = lower value; 360,000 tested, 4.7% active; in the data active = activity change below about -50%; inconclusive = mostly about -30% to -49%
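THP-1 cells pretreated 1 hr with compounds (up to 57.5 uM final), then stimulated with LPS (250 ng/mL final) plus ATP (1.25 mM final); secreted IL-1B measured by AlphaLISA after 16 hr, decreased signal indicating inhibition.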
ELG1 DNA repair = qHTS screen for small molecules that inhibit ELG1-dependent DNA repair in human embryonic kidney (HEK293T) cells expressing luciferase-tagged ELG1. HEK293T ELG1-luciferase reporter, luminescence, 16 h; DNA damage induced by 5-fluorouridine. 330,000 tested, 2.3% active. Potency, µM (series often up to 46.1 µM), for inactives: top-dose activity change, negative = inhibition, most hits filed as inhibitors; also: potency is read from the fitted curve at half-maximal effect; nearly all actives have a fitted effect of over 55% in size
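Overnight (16 hr) co-exposure of 2,000 cells/well to 5-fluorouridine and compound at 37 °C preceded detection. Luciferase was quantified via ONE-Glo luminescence; loss of signal denotes inhibition.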
TDP1 cell noCPT = qHTS for Inhibitors of human tyrosyl-DNA phosphodiesterase 1 (TDP1): qHTS in cells in absence of CPT. 420,000 tested, 15% active. Potency, µM (series often up to 46.2 µM), for the others: at the highest dose activity change, negative = growth inhibition, hits mostly inhibitors. DT40 Tdp1-/- hTDP1 cells, no CPT, ATP luminescence, 48 h; also: potency is read from the fitted curve at half-maximal effect; nearly all actives have a fitted effect of over 55% in size
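No-CPT arm: Tdp1-/-;hTDP1 DT40 cells (400/well) plus compounds, incubated ≥48 hr at 37 °C. Readout CellTiter-Glo luminescence.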
DT40 TDP1 CPT = qHTS for Inhibitors of human tyrosyl-DNA phosphodiesterase 1 (TDP1): qHTS in cells in presence of CPT; chicken DT40 Tdp1-/-;hTDP1 cells + 20 nM CPT, ATP luminescence, 48 h; Potency, µM (doses to about 46.2 µM), for the others: at the highest dose activity change, negative = growth inhibition, hits mostly inhibitors; 420,000 tested, 12% active; also: potency is read from the fitted curve at half-maximal effect; nearly all actives have a fitted effect of over 55% in size
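Cell growth measured by CellTiter-Glo luminescence after a minimum 48 h, 37 C compound exposure with 20 nM CPT in Tdp1-knockout DT40 cells stably expressing hTDP1, seeded 400/well; qHTS titration format.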
TDP1 inh = qHTS Assay for Inhibitors of Tyrosyl-DNA Phosphodiesterase (TDP1); AID 485290, 2010; recombinant TDP1, AlphaScreen DNA substrate cleavage; Tyrosyl-DNA phosphodiesterase 1 (Homo sapiens), Q9NUW8; 350,000 tested, 0.28% active; Potency, µM (highest dose often 130 µM), inactives show top-dose activity change, negative = inhibition, hits mostly inhibitors; also: potency is read from the fitted curve at half-maximal effect; nearly all actives have a fitted effect of over 40% in size
Target sequence (Q9NUW8 whole entry, looked up): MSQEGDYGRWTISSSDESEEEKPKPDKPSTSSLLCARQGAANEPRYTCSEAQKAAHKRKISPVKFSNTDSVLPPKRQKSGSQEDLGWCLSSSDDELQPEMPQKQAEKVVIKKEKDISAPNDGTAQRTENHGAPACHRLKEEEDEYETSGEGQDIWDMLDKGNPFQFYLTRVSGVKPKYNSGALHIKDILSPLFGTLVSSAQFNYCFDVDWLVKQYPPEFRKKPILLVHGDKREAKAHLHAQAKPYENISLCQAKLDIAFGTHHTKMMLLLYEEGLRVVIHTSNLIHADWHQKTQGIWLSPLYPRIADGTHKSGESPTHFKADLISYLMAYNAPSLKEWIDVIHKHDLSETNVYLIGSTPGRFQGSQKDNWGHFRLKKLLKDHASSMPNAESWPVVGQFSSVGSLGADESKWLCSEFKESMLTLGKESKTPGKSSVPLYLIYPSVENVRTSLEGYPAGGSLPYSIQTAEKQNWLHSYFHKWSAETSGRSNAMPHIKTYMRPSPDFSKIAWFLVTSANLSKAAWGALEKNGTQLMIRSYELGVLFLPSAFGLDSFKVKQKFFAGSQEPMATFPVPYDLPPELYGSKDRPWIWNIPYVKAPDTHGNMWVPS
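Steps: enzyme plus compound, 15 min RT; add biotin/phosphotyrosine-FITC oligonucleotide (15 nM final), react 5 min; add donor/acceptor beads (10 ug/ml final), 10 min; read AlphaScreen. Tdp1 at 1 nM final.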
* = called active by the depositor; ? = inconclusive; · = not tested or not shown; [ ] = another dose, or the depositor's remark. Unless noted, calls follow the shape of the dose curve; as a rule, active = well fitted curve in the direction sought with a large enough effect; inconclusive = small, poorly fitted or top-dose-only effect, or another doubt; inactive = no such curve, though single readings can be large; an effect the other way counts as inactive or inconclusive. % is scaled to controls: 0 for no effect and ±100 for the full control effect.

SMILES | Giardia killer | IL-1B inflam inh | ELG1 DNA repair | TDP1 cell noCPT | DT40 TDP1 CPT | TDP1 inh
COc1ccc(NC(C)=O)cc1S(=O)(=O)NCCc1ccccn1 | -26.8 | 0.0 | 11.3% | 5.1% | -10.7% | -11.6%
O=C(Cc1cccc(C(F)(F)F)c1)NCC(=O)Nc1cc(Cl)ccc1Cl | -9.9 | -18.6 | -1.6% | ? | ? | 0.0%
CCOC(=O)N1CCN(C(=S)Nc2cc(S(=O)(=O)N3CCOCC3)ccc2Cl)CC1 | -7.0 | -11.0 | ? | 18.4µM* | ? | 2.5%
CCOc1cc(NC(=O)c2ccccn2)c(OCC)cc1NC(=O)c1ccc(C)cc1 | 23.1 | 7.3 | -4.6% | 3.26µM* | 5.17µM* | 1.2%
Oc1ccc(N=Nc2c(O)ccc3ccccc23)cc1 | 7.1 | -51.1* | 20.1% | ? | 18.4µM* | 10.3%
COc1cc(-c2cc(NC=O)c3ncc(-c4ccc(C(C)=O)cc4)n3c2)cc(OC)c1OC | · | -58.7* | · | 7.31µM* | 10.3µM* | ·
CCNC(=O)c1cc2c(=O)n3cccc(C)c3nc2n(Cc2ccc(C)cc2)c1=N | -3.6 | 13.3 | -11.8% | 16.4µM* | 18.4µM* | 1.1%
Cc1cccc(-c2noc(C(C)NC(=O)c3ccco3)n2)c1 (centres undefined) | 7.1 | 44.6 | -10.6% | -26.1% | 1.5% | -1.1%
COc1ccc2oc(=O)c(C(=O)Nc3cccc(C(=O)O)c3)cc2c1 | · | · | · | -10.2% | -14.6% | ·
CCCOc1ccc(C2c3c(-c4c(C)cc(C)cc4O)n[nH]c3C(=O)N2CCO)cc1 (centres undefined) | · | · | · | 23.1µM* | 20.6µM* | 2.3%
COc1ccc(C2/C=C\CN(Cc3ccccc3)CC(=O)N2Cc2ccc(F)cc2)cc1 (centres undefined) | 10.5 | · | · | · | · | 14.4%
COC(=O)CCNC(=O)Cc1ccc(S(=O)(=O)N2CCCCC2)s1 | 5.6 | 5.6 | 9.3% | ? | -24.3% | 1.8%
Cc1cn(C)c(CC(=O)NCc2ccccc2Cl)c1C(=O)O | · | · | · | 1.7% | 4.5% | 4.4%
CC(=O)/C=C/c1ccccc1Oc1c(F)c(F)nc(F)c1F | 26.4 | -27.4 | ? | 25.9µM* | ? | ·
O=C(Nc1cc(S(=O)(=O)N2CCOCC2)ccc1Cl)c1cc2ccccc2o1 | ? | -75.3* | ? | ? | ? | -2.8%[56.1 µM]
COc1ccc2nc(NCc3ccccc3)[nH]c2c1 | -1.2 | -101.6* | ? | 14.6µM* | ? | 0.0%
CCOc1ccc(/C=C2\SC(=S)N(CCC(=O)N(CCO)c3ccccc3)C2=O)cc1 | -3.0 | -80.6* | -17.9% | ? | ? | ·
CCC(=O)Oc1cc(C(C)(C)C)cc2cc(-c3nc(-c4ccc(OC)cc4OC)no3)c(=O)oc12 | · | · | · | 16.4µM* | ? | 2.6%
CCOC(=O)c1cc(OC(=O)c2ccc(Cl)cc2)n(-c2ccccc2)n1 | · | · | · | · | · | -5.3%
CC(C)c1ccc(OCC(=O)NCCO)cc1 | -25.4 | -3.7 | ? | ? | ? | -1.9%
Cc1ccc(S(=O)(=O)N2CCCCC2)cc1C(=O)N1CCCCCC1 | -6.8 | 12.6 | -0.6% | -11.8% | -13.3% | 1.7%
CC1CCN(c2nnc(-n3cccc3CNc3cccc(F)c3)s2)CC1 | · | · | · | ? | ? | 0.0%
C/C(=N\Nc1ncnc2sc(C)c(C)c12)c1ccccn1 | -0.1 | -1.1 | ? | 0.0146µM* | 0.103µM* | ·
CC(C)c1c(C(=O)NCC2(N3CCCCC3)CCCC2)cnn1-c1nccc(-c2ccco2)n1 | · | · | · | -2.2% | 10.9%[9.04 µM] | ·
Cc1nnc(NC(=O)c2nc(SCc3ccccc3F)ncc2Cl)s1 | · | · | · | -8.3% | 4.2% | 4.7%
SMILES | Giardia killer | IL-1B inflam inh | ELG1 DNA repair | TDP1 cell noCPT | DT40 TDP1 CPT | TDP1 inh
CCOc1ccc(-n2c(C)c(C(C)=O)c3cc(OC(C)=O)ccc32)cc1 | -16.6 | -19.5 | 6.51µM* | ? | ? | 2.5%
COc1ccc(/C=C/C(=O)c2ccc[nH]2)cc1OC | 36.7 | -62.8* | ? | ? | -9.4% | 5.0%
O=C(Nc1nc(COc2ccccc2)cs1)C1CCC1 | 13.4 | ? | ? | 16.4µM* | 23.1µM* | 3.3%[56.1 µM]
Cc1ccc(NC(=O)c2ncc(Cl)c(Cl)c2Cl)cc1C | 0.7 | 1.5 | ? | ? | ? | -3.5%
C=CCOc1ccccc1CNc1cccc(F)c1 | 16.2 | -5.2 | 13.7% | -27.9% | ? | 2.7%
COc1cc(CNC(=O)c2ccc(NC(=O)N3CCCCc4ccccc43)cc2)cc(OC)c1OC | · | · | · | 10.3µM* | 18.4µM* | 5.8%
CC(O)(c1cccc(F)c1)c1nc(-c2cccc3cccnc23)cs1 (centres undefined) | · | -12.5 | · | 25.9µM* | ? | ·
Clc1ccc2c(c1)-n1cc(-c3ccccc3)nc1CO2 | · | · | · | ? | ? | 4.5%
COCCCn1c(SCc2nnc(-c3ccc(OC)c(OC)c3)o2)nc2ccccc2c1=O | 2.3 | ? | 11.6µM* | 23.1µM* | ? | 4.9%
COc1cc(O)c(NC(C)=O)c2nonc12 | -2.3 | 8.8 | 1.0% | -16.5% | -15.4% | 0.0%
N#C/C(=N\Nc1cccc(C(F)(F)F)c1)C(=O)c1ccsc1 | 5.6 | ? | ? | 5.8µM* | 5.17µM* | 8.9%
Cn1c(=O)c2c(n3c4ccccc4nc13)NC(=O)CC2c1ccccc1F (centres undefined) | · | · | · | ? | ? | 9.3%
COc1ccc(C2c3ccc4ccccc4c3Oc3ncn(CCN4CCOCC4)c(=N)c32)cc1OC (centres undefined) | 14.7 | -52.4* | 20.6% | 14.6µM* | 18.4µM* | 4.6%
Cc1cccc(S(=O)(=O)c2c(N)n(-c3ccccc3)c3nc4ccccc4nc23)c1 | -0.8 | ? | -2.5% | ? | ? | -2.7%
CCC1CN(S(=O)(=O)c2ccc3c(c2)NC(=O)CC(=O)N3)c2cc(Cl)ccc2O1 (centres undefined) | -17.5 | 55.0 | -15.6% | 20.6µM* | 16.4µM* | 4.7%
Cc1ccc(/C=C(\C#N)C(=O)NC(C)c2ccccc2)o1 (centres undefined) | 10.2 | ? | 4.9% | -3.3% | 0.4% | 4.8%[56.1 µM]
COc1ccc(S(=O)(=O)NCC2(N3CCOCC3)CCCCC2)cc1OC | 3.1 | -4.2 | -23.9% | -16.5% | -8.0% | ·

From PubChem
